Screening results from PubChem.
Rows were chosen to be rich in hits. Some 6.8% of all compounds tested hit in one or more screens of this group.
Spn PMK inh = blocks S. pneumoniae phosphomevalonate kinase; purified PMK, PK/LDH-coupled NADH absorbance 340 nm; inhibition, % at 10 µM; 65,000 tested, 0.49% active; AID 539;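 active = top-ranked compounds by inhibition in the single 10 µM screen, taking a fixed number of the strongest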;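 note: 0% = full reaction with DMSO carrier and 100% = background rate without enzyme reaction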
Spn MK inh = inhibitors of Streptococcus pneumoniae mevalonate kinase. purified MK, PK/LDH-coupled NADH absorbance 340 nm. inhibition, % at 10 µM. 65,000 tested, 0.48% active. AID 555;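 active = ranked among the strongest by inhibition in the single 10 µM screen, a fixed top-ranked set picked for dose follow-up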
NADH enzymes = inhibitors of enzymes used to reach an NAD/NADH endpoint; 65,000 tested, 0.02% active; IC50, µM (highest dose often 10 µM), for the others: at the top dose inhibition; coupled PK/LDH NADH assays, four targets;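 active = single-dose screening hits from any of four coupled enzyme assays that gave an IC50 when retested across doses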;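 note: the DPM-DC format reads NADH fluorescence rather than 340 nm absorbance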
Abs 340nm = compounds absorbing at 340 nm | 65,000 tested, under 10 active | compound absorbance at 340 nm, fold over control | fold change at 10 µM;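 active = at 10 µM dose, initial 340 nm absorbance at least 2 fold that of control wells; inactive = change under 2 fold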;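 note: initial absorbance extrapolated from kinetic A340 decline of NADH oxidation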
Fluor 339 460 = intrinsic fluorescence of library compounds, ex339/em460 – biochemical, MLSMR library, data from DPM-DC assay, artefact control, profiling panel. fluorescence fold increase at 10 µM. AID 709. 65,000 tested, 5.5% active. compound autofluorescence, ex339/em460 nm, NADH buffer; active compounds read high; 1 = no-compound wells, NADH background;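 active = at 10 µM, mean starting fluorescence two-fold or more over control wells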;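 note: signal is the first read of a kinetic run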
DPM-DC inhibit = inhibitors of Streptococcus pneumoniae diphosphomevalonate decarboxylase | 65,000 tested, 0.49% active | purified DPM-DC, PK/LDH coupled NADH fluorescence | AID 556 | calls only at 10 µM;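 active = the 320 compounds with the highest percent inhibition in the single-dose primary screen, excluding strongly autofluorescent ones, cut at about 32% in these data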;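 note: kinetic rate of NADH fluorescence loss reporting ADP formed by the decarboxylase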
Numbers without * were called inactive; i = inactive; x = no result given; + = active, no number.

SMILES	Spn PMK inh	Spn MK inh	NADH enzymes	Abs 340nm	Fluor 339 460	DPM-DC inhibit
Cc1cccc(NC(=O)c2cc(-c3ccco3)nc3ccccc23)n1	6.0	1.0	4.0%	1.09	4.94*	x
O=C(CSc1cccc[n+]1[O-])c1cc2ccccc2o1	9.0	5.0	5.0%	1.05	1.11	i
Cn1c(=N)c(S(=O)(=O)c2ccccc2)cc2c(=O)n3ccccc3nc21	13.0	3.0	4.0%	1.02	2.82*	x
CNc1oc(-c2cccc3ccccc23)nc1C#N	7.0	6.0	7.0%	1.06	3.72*	x
Cc1ccc2nc(CCc3nc4ccc(C)cc4o3)oc2c1	11.0	x	6.0%	0.99	1.06	i
Cc1nn(CCc2nn[nH]n2)c2nc(C(F)(F)F)cc(C(F)(F)F)c12	8.0	4.0	6.0%	1.02	4.96*	x
CCCCS(=O)(=O)Nc1ccc2ncn(C)c(=O)c2c1	9.0	7.0	8.0%	1.03	3.51*	x
NC(=O)c1nsnc1-c1ccccc1O	19.0	2.0	2.0%	1.01	1.03	i
CCCn1c(SCC(=O)NC(=O)NCc2ccco2)n[nH]c1=O	13.0	0.0	3.0%	1	1.01	i
CCC(=O)Nc1cccc(NC(=O)CSc2nnnn2Cc2ccccc2)c1	8.0	7.0	16.0%	1.01	1.34	+
CC1(C)Cc2c(C#N)c(NCCc3ccccc3)nc(-c3ccco3)c2CO1	0.0	0.0	0.0%	1.09	2.33*	x
COC(=O)c1[nH]c2ccccc2c1NC(=O)Oc1ccccc1	5.0	7.0	10.0%	1.1	2.31*	i
Cc1ccc(C)c(C2=CSC3=NCCN23)c1	15.0	1.0	5.0%	0.99	1.08	i
COc1cc(CN2CCC(C(=O)N3CCN(c4ccccc4F)CC3)CC2)cc(OC)c1OC	5.0	39.0	15.0%	1.03	1.1	i
COC(=O)c1cccc(Oc2nc3c(c(=O)n(C)c(=O)n3C)n2C(C)C)c1	0.0	4.0	2.0%	0.98	1.03	i
CCCCNC(=O)c1ccc2nc(-c3ccco3)c(-c3ccco3)nc2c1	7.0	17.0	20.0%	1.1	1.86	+
COC(=O)c1ccccc1NS(=O)(=O)c1ccc2c3c(cccc13)C(=O)N2	15.0	6.0	16.0%	1.01	2.8*	i
CCSc1nnc(-c2cccs2)o1	6.0	12.0	2.0%	1.07	1.07	i
CC1=CC(C)C2C(=O)N(CCCN(C)C)C(=O)C2C1 (configuration not stated)	10.0	0.0	3.0%	1.04	1.12	i
CCOc1ccc(C2C(C(=O)OC)=CN(CCOC)C=C2C(=O)OC)cc1	0.0	6.0	3.0%	1.08	2.47*	x
CCOc1ccc(C2c3c(oc4cc(C)c(C)cc4c3=O)C(=O)N2CCCN(C)C)cc1OC (configuration not stated)	28.0*	10.0	14.0%	1.06	1.09	i
CC(C)CNc1oc(-c2ccc(F)cc2)nc1C#N	5.0	1.0	2.0%	1.01	2.4*	x
COC(=O)Cn1c(=NC(=O)CSCC(=O)NC2CCCCC2)sc2cc(OC)ccc21	5.0	7.0	6.0%	1.18	2.15*	x
Cc1ccc(S(=O)(=O)N2CCN(c3nc(C)c4c(c3C#N)CC(C)(C)OC4)CC2)cc1	5.0	8.0	5.0%	1.05	1.35	i
CN1CCc2cc3c(c4c2C1CC41CCC(=NO)CC1)OCO3 (configuration not stated)	7.0	12.0	13.0%	1.01	1.81	i
SMILES	Spn PMK inh	Spn MK inh	NADH enzymes	Abs 340nm	Fluor 339 460	DPM-DC inhibit
CCOC(=O)c1ccc(N2C(=O)CC(N3CCOCC3)C2=O)cc1 (configuration not stated)	1.0	2.0	1.0%	1.03	1.07	i
COc1cccc(CN2CCN(C(=O)c3cccc(F)c3)CC2)c1	0.0	51.0*	17.0%	1.05	1.04	i
CN1CCN(CCNC(=O)c2cc3c(=O)n(C)c4ccccc4c3n2C)CC1	14.0	3.0	18.0%	1.06	1.75	+
COc1ccc2nc(SCC(=O)N3CCCCCC3)c(C#N)cc2c1	4.0	12.0	8.0%	1.02	1.31	i
CCN1C=C(Cc2cccs2)C2=C(C1)C(c1cccs1)C(C#N)=C(N)O2 (configuration not stated)	2.0	0.0	1.0%	1.05	1.33	i
COc1ccccc1C(c1nnnn1C(C)(C)C)N1CCN(C(=O)c2ccco2)CC1 (configuration not stated)	13.0	10.0	8.0%	1.02	1.11	i
